Inconclusive results are not listed. Calls of active or inactive are those of the source. Rule for the calls: active = hit-call score of the fitted dose curve at least 0.9, where 1 is the maximum; inconclusive = response in the unintended direction; inactive = score below 0.9.
Tested on: not listed separately
Test: ArunA_NOG_BranchPointsPerNeurite: ArunA Biomedical's Neurite Outgrowth (NOG) Assay for Branch Points Per Neurite (AID 2283759)
In short: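 Automated image analysis traced neurites (processes >10 um) from valid cell bodies after Hoechst and βIII-tubulin staining. hNN cells from H9 embryonic stem cells, 48 h exposure. Fitted bidirectionally against DMSO.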

Compound	AC50	outcome
COC(=O)c1ccc(O)cc1	14.8 µM (active)	–
CCCc1cc(=O)[nH]c(=S)[nH]1	–	inactive
CCCCc1ccc2c(n1)[C@@H](c1ccc(OC)cc1C[C@H](C)C(=O)O)[C@H](C(=O)O)[C@H]2c1ccc2c(c1)OCO2	–	inactive
Oc1ccc2ccccc2c1N=Nc1ccccc1	–	inactive
O=c1c(O)c(-c2ccc(O)c(O)c2)oc2cc(O)cc(O)c12	8.06 µM (active)	–
OC[C@@H](O)[C@@H](O)[C@H](O)[C@H](O)CO	9.92 µM (active)	–

Biological target: Luciferin 4-monooxygenase (Photinus pyralis) (UniProt P08659)
Sequence (P08659 whole entry, looked up): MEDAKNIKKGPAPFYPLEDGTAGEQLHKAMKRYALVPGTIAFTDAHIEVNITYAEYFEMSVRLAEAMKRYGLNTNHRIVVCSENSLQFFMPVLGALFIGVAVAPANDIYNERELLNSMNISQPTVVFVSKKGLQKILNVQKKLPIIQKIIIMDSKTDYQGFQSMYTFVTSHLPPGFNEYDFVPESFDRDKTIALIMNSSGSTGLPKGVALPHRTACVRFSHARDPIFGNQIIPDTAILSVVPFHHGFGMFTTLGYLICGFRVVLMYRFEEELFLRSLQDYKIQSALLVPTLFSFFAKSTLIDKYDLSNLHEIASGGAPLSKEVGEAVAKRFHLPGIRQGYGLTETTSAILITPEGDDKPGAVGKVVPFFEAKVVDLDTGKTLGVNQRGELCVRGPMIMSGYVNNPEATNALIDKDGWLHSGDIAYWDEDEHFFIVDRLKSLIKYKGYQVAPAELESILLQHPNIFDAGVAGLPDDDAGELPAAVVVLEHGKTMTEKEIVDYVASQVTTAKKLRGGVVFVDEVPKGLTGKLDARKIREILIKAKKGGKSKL
Test: CCTE_Simmons_QuantiLum_inhib_2: CCTE's Firefly Luciferase Inhibition Assay, Simmons Lab (AID 2283767);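 for AC50: potency for inhibitors that lower luciferase luminescence relative to DMSO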
In short: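 First, 5 ng purified luciferase in phosphate buffer with BSA is dispensed per well. Next, test chemicals (5 nM to 87.5 uM final, 0.5% DMSO) are added and incubated 30 min at 37C in darkness. Finally, luciferin reagent is injected and luminescence read kinetically.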

Compound	outcome	AC50
C=CCc1ccc(O)c(OC)c1	inactive	–
Nc1ccccc1N	–	24.8 µM (active)
C[C@]12C=CC(=O)C=C1CC[C@@H]1[C@@H]2C(=O)C[C@@]2(C)[C@H]1CC[C@]2(O)C(=O)CO	inactive	–
CCOc1ccc2c(c1)C(C)=CC(C)(C)N2	inactive	–
CCCc1cc(=O)[nH]c(=S)[nH]1	inactive	–
CC(C)(C)c1cc(O)c(C(C)(C)C)cc1O	inactive	–
CN1CCCC1=O	inactive	–
Nc1nc(N)c2nc(CNc3ccc(C(=O)N[C@@H](CCC(=O)O)C(=O)O)cc3)cnc2n1	inactive	–
CCCCC(CC)COC(=O)CC(C(=O)OCC(CC)CCCC)S(=O)(=O)O (stereo not given)	–	13.1 µM (active)
COc1cc(S(=O)(=O)O)c(C)cc1N=Nc1c(O)ccc2cc(S(=O)(=O)O)ccc12	–	10.7 µM (active)
Cc1ccc(C)c(O)c1C	inactive	–
Oc1ccc2ccccc2c1N=Nc1ccccc1	–	12.6 µM (active)
Cc1c(C(=O)O)c(O)cc2c1C(=O)c1c(O)c([C@@H]3O[C@H](CO)[C@@H](O)[C@H](O)[C@H]3O)c(O)c(O)c1C2=O	–	18.5 µM (active)
CNC(=O)[C@H]1O[C@@H](n2cnc3c(NCc4cc(Cl)ccc4OCc4cc(C)no4)ncnc32)[C@H](O)[C@@H]1N	inactive	–
O=c1c(O)c(-c2ccc(O)c(O)c2)oc2cc(O)cc(O)c12	–	53.8 µM (active)
CC=Cc1ccc(O)c(OC)c1	inactive	–
Cc1ccc(N(C)C)cc1	inactive	–
COc1ccc(C)cc1N	inactive	–
Cc1cc(=O)[nH]c(=S)[nH]1	–	53.8 µM (active)
Cc1oc(-c2ccccc2)nc1CCOc1cccc2c1ccn2CCC(=O)O	inactive	–
CCNc1cccc(C)c1	inactive	–
Nc1ccc(S(=O)(=O)c2ccc(N)cc2)cc1	inactive	–
CN[C@H]1CC[C@@H](c2ccc(Cl)c(Cl)c2)c2ccc(S(N)(=O)=O)cc21	–	10.7 µM (active)
CC1=C(/C=C/C(C)=C/C=C/C(C)=C/CO)C(C)(C)CCC1	inactive	–

Tested on: not listed separately
Test: ACEA_AR_agonist_AUC_viability: ACEA Biosciences xCELLigence Real-Time Cell Analysis on Androgen Receptor Agonism for Viability (AID 2283775);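 for AC50: viability read 80 hours after compound addition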
In short: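 22Rv1 cells; impedance growth kinetics; 8-pt 1:4 dilutions from 100 uM top final, ≤0.5% DMSO; n = 2; 80 h read; AUC viability, loss-of-signal vs DMSO.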

Compound	outcome	AC50
C=CCc1ccc(O)c(OC)c1	inactive	–
Nc1ccccc1N	inactive	–
COC(=O)c1ccc(O)cc1	inactive	–
CCOc1ccc2c(c1)C(C)=CC(C)(C)N2	–	79.8 µM (active)
CC(C)(C)c1cc(O)c(C(C)(C)C)cc1O	–	66.3 µM (active)
CCCCc1ccc2c(n1)[C@@H](c1ccc(OC)cc1C[C@H](C)C(=O)O)[C@H](C(=O)O)[C@H]2c1ccc2c(c1)OCO2	inactive	–
CN1CCCC1=O	inactive	–
Nc1nc(N)c2nc(CNc3ccc(C(=O)N[C@@H](CCC(=O)O)C(=O)O)cc3)cnc2n1	inactive	–
CCCCC(CC)COC(=O)CC(C(=O)OCC(CC)CCCC)S(=O)(=O)O (stereo not given)	–	88.4 µM (active)
Cc1ccc(C)c(O)c1C	inactive	–
CNC(=O)[C@H]1O[C@@H](n2cnc3c(NCc4cc(Cl)ccc4OCc4cc(C)no4)ncnc32)[C@H](O)[C@@H]1N	inactive	–
O=c1c(O)c(-c2ccc(O)c(O)c2)oc2cc(O)cc(O)c12	–	17.8 µM (active)
CC=Cc1ccc(O)c(OC)c1	–	50 µM (active)
Cc1ccc(N(C)C)cc1	inactive	–
COc1ccc(C)cc1N	inactive	–
Cc1cc(=O)[nH]c(=S)[nH]1	inactive	–
Cc1oc(-c2ccccc2)nc1CCOc1cccc2c1ccn2CCC(=O)O	–	68.8 µM (active)
CCNc1cccc(C)c1	inactive	–
Nc1ccc(S(=O)(=O)c2ccc(N)cc2)cc1	inactive	–
CN[C@H]1CC[C@@H](c2ccc(Cl)c(Cl)c2)c2ccc(S(N)(=O)=O)cc21	–	15.2 µM (active)
CC1=C(/C=C/C(C)=C/C=C/C(C)=C/CO)C(C)(C)CCC1	–	72.2 µM (active)

Tested on: not listed separately
Test: ACEA_AR_antagonist_AUC_viability: ACEA Biosciences xCELLigence Real-Time Cell Analysis on Androgen Receptor Antagonism for Viability (AID 2283776);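 note: 22Rv1 human prostate cancer cells growing on impedance electrode plates; area under impedance growth curve at 80 h after dosing as viability; hits lower the growth signal relative to DMSO meaning cytotoxicity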
In short: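 Impedance read-out (RT-CES): area under growth curve at 80 h post-dose, loss of signal scored vs DMSO baseline. 22Rv1 cells; 8-pt 1:4 series, top 100 uM final, ≤0.5% DMSO; biological duplicate.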

Compound	outcome	AC50
C=CCc1ccc(O)c(OC)c1	inactive	–
Nc1ccccc1N	–	24.2 µM (active)
COC(=O)c1ccc(O)cc1	–	12.7 µM (active)
C[C@]12C=CC(=O)C=C1CC[C@@H]1[C@@H]2C(=O)C[C@@]2(C)[C@H]1CC[C@]2(O)C(=O)CO	inactive	–
CCOc1ccc2c(c1)C(C)=CC(C)(C)N2	–	89.5 µM (active)
CCCc1cc(=O)[nH]c(=S)[nH]1	inactive	–
CC(C)(C)c1cc(O)c(C(C)(C)C)cc1O	inactive	–
CCCCc1ccc2c(n1)[C@@H](c1ccc(OC)cc1C[C@H](C)C(=O)O)[C@H](C(=O)O)[C@H]2c1ccc2c(c1)OCO2	–	19.9 µM (active)
CN1CCCC1=O	inactive	–
CCCCC(CC)COC(=O)CC(C(=O)OCC(CC)CCCC)S(=O)(=O)O (stereo not given)	–	85.2 µM (active)
COc1cc(S(=O)(=O)O)c(C)cc1N=Nc1c(O)ccc2cc(S(=O)(=O)O)ccc12	inactive	–
Cc1ccc(C)c(O)c1C	inactive	–
Oc1ccc2ccccc2c1N=Nc1ccccc1	inactive	–
Cc1c(C(=O)O)c(O)cc2c1C(=O)c1c(O)c([C@@H]3O[C@H](CO)[C@@H](O)[C@H](O)[C@H]3O)c(O)c(O)c1C2=O	inactive	–
CNC(=O)[C@H]1O[C@@H](n2cnc3c(NCc4cc(Cl)ccc4OCc4cc(C)no4)ncnc32)[C@H](O)[C@@H]1N	inactive	–
CC=Cc1ccc(O)c(OC)c1	–	19.3 µM (active)
Cc1ccc(N(C)C)cc1	inactive	–
COc1ccc(C)cc1N	inactive	–
Cc1cc(=O)[nH]c(=S)[nH]1	–	9.94 µM (active)
Cc1oc(-c2ccccc2)nc1CCOc1cccc2c1ccn2CCC(=O)O	–	65.7 µM (active)
CCNc1cccc(C)c1	inactive	–
OC[C@@H](O)[C@@H](O)[C@H](O)[C@H](O)CO	inactive	–
CN[C@H]1CC[C@@H](c2ccc(Cl)c(Cl)c2)c2ccc(S(N)(=O)=O)cc21	–	15.7 µM (active)
CC1=C(/C=C/C(C)=C/C=C/C(C)=C/CO)C(C)(C)CCC1	–	79.8 µM (active)

Reference: PubChem BioAssay (EPA / NIEHS)
